LmPK inhibitor: inhibitors of Leishmania mexicana pyruvate kinase; purified LmPK, Kinase-Glo ATP luminescence, 1 h; Potency, µM (titrated, usually from 57.5 µM), for the others: at the top dose activity change, negative = inhibition, actives largely listed as inhibitors; Q27686; 0.37% of 290,000 active; note: potency is the fitted concentration of half-maximal effect; % is set by controls: 0 for no effect and ±100 for the full control effect
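Purified LmPK (0.1 nM) with 0.5 mM PEP and 0.1 mM ADP in imidazole buffer pH 7.2 with MgCl2/KCl, 1 h at room temperature. ATP formed was read by luciferase luminescence and normalized to no-enzyme and uninhibited controls.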
RE007 growth inh: less growth of the S. pombe RE007 Vpr strain. AID 651644. Potency, µM (highest dose often 92.2 µM), inactives show at the top dose activity change, negative = less growth, most hits filed as inhibitors. S. pombe RE007 Vpr strain, BacTiter-Glo ATP luminescence, 24 h. 0.21% of 360,000 active; active = well fitted falling curve with a large enough effect; inconclusive = small, poorly fitted or top-dose-only effect; inactive = no such curve, though single readings can be large or run the other way; note: potency is the fitted concentration of half-maximal effect; % is set by controls: 0 for no effect and ±100 for the full control effect; nearly all actives have a fitted effect of over 50% in size
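Fission yeast strain RE007, carrying one chromosomally integrated HIV-1 vpr copy, was seeded at OD 0.01 in PMG+AL medium with 23 nL pinned compound. After 24 h at 30 °C and 99% humidity, viability was read by BacTiter-Glo luminescence.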
Cycloheximide cs: counter-screen hit for Shiga toxin inhibitors, cycloheximide. cell reporter, cycloheximide protein synthesis inhibition counterscreen. max response, %. 12% of 300,000 active. AID 2314; in the data active = max response mostly above about 13%, no sharp cut-off; inactive = mostly below about 14%; note: read at 38.3 µM for the half of the compounds with a filed dose; 0% is about no effect
Shiga inhibitor: Shiga toxin inhibition. 9.2% of 290,000 active. inhibition, % at 38.7 µM. AID 2315. Vero cells, Shiga toxin protein synthesis inhibition reporter; in the data active = inhibition mostly above about 28%, no sharp cut-off; inactive = mostly below about 43%; note: 0% is about no effect
TbPYK inhibitor: inhibitors of Trypanosoma brucei pyruvate kinase; TbPYK enzyme, Kinase-Glo Plus ATP luminescence, 45 min; Q57TT1; Potency, µM (top dose mostly 76.8 µM), without a hit: top-dose activity, negative = inhibition, most hits filed as inhibitors; 0.12% of 410,000 active; note: potency is the fitted concentration of half-maximal effect; % is set by controls: 0 for no effect and ±100 for the full control effect; nearly all actives have a fitted effect of over 50% in size
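Enzyme and substrate buffer are dispensed first and compound is pin-transferred. ADP at 130 uM final then starts the reaction, which runs 45 min at room temperature. Detection reagent is added for 10 min before luminescence is imaged.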
FBPA Giardia inh: inhibitors of Giardia lamblia fructose-1,6-bisphosphate aldolase; 0.71% of 290,000 active; A8B2U2; purified Giardia FBPA; Potency, µM (series often up to 59.6 µM), without a hit: at the highest dose activity, negative = inhibition, actives largely listed as inhibitors; AID 2451; note: potency is the fitted concentration of half-maximal effect; % is set by controls: 0 for no effect and ±100 for the full control effect; nearly all actives have a fitted effect of over 55% in size
Target sequence (A8B2U2 whole entry, looked up): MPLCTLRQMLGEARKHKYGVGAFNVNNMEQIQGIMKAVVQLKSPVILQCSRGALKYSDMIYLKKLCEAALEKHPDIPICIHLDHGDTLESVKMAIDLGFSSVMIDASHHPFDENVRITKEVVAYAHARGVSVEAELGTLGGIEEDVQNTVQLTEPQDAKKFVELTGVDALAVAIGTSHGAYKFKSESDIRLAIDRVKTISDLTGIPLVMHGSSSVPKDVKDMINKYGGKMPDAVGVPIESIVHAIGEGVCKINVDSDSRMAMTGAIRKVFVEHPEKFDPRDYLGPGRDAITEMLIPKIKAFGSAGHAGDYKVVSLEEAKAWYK
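Giardia FBPA (40 nM reagent) was preincubated 10 min at RT with compound (up to 57.5 uM final), then substrate plus GAPDH/TPI/NAD/arsenate coupling system with diaphorase/resazurin was added; resorufin fluorescence (525/598 nm) was read after 20 min.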
* hit, by the source's call; i = inactive; ? = inconclusive; / = no result shown; + = active, no number; [ ] = dose if it differs, or a comment. Only a selection was taken, and hits are over-represented in it overall. Unless noted, calls come from the whole dose curve; as a rule, active = well fitted curve in the direction sought with a large enough effect; inconclusive = small, poorly fitted or top-dose-only effect, or another doubt; inactive = no such curve, though single readings can be large; an effect the other way counts as inactive or inconclusive.

SMILES | LmPK inhibitor | RE007 growth inh | Cycloheximide cs | Shiga inhibitor | TbPYK inhibitor | FBPA Giardia inh
O=[N+]([O-])c1cc2no[n+]([O-])c2cc1N1CCCCC1 | / | ? | / | / | 14µM* | /
O=C(COC(=O)c1cc(=O)c2ccccc2o1)Nc1c(F)c(F)c(F)c(F)c1F | / | 12% | / | / | -2% | /
Cc1cc(C)nc(N/N=C/c2ccccc2OCc2cccc(Br)c2)n1 | -2% | 11% | 14* | 17 | 2% | -12%
COc1c(Cl)cc(Cl)cc1/C=C/C(=O)c1ccc(NC(=O)c2cccs2)cc1 | -2% | ? | 30* | 40* | -3% | 2%
CCCn1cnc2c(oc3ccccc32)c1=O | -2% | 1% | 29* | 39* | 2% | 0%
COc1ccccc1CC(=O)O/N=C(\N)c1ccccn1 | -1% | 0% | 42* | 92* | 0% | 0%
CCOc1ccc(C(=O)NCC(c2ccco2)S(=O)(=O)c2cccs2)cc1 (configuration not stated) | / | / | / | / | -1% | /
Cc1ccc(CCN2CC(C(=O)NC3CCCCC3)CC2=O)cc1 (configuration not stated) | 0% | 5% | 30* | 4 | 6% | 4%
CCC(=O)NC(c1ccccc1)c1nc2ccccc2[nH]1 (configuration not stated) | -6% | 0% | 44* | 68* | -4% | -9%
O=C(N/N=C/c1cc(Br)c(O)c(Br)c1O)c1ccc2c(c1)OCCO2 | 7% | -4% | 29* | 73* | -1% | -19%
CCOC(=O)CNC(=O)C(Cc1ccccc1)NC(=O)OCc1ccccc1 (configuration not stated) | 14µM* | 8% | -2 | -6 | 0% | 3%
CCCCCOc1ccc(CSc2n[nH]c(C)n2)cc1 | 0% | ? | -6 | -11 | 0% | -23%
Cc1cc(Br)ccc1NC(=O)C(NS(=O)(=O)c1cccs1)c1ccccc1 (configuration not stated) | / | / | / | / | 0% | /
CCC(c1nnc(SCc2nc3ccccc3s2)n1Cc1ccccc1)N(C)C (configuration not stated) | 14% | 6% | 32* | 56* | -15% | 0%
CCOC(=O)c1ccccc1NC(=O)c1sc2nc3n(c(=O)c2c1C)CCCCC3 | / | / | / | / | 1% | /
Cc1ccccc1/C=C/C(=O)c1ccc([N+](=O)[O-])o1 | / | 8.9µM* | / | / | -8% | /
Cc1ccc(NC(=O)c2ccc(Br)o2)c([N+](=O)[O-])c1 | / | -5% | / | / | 2% | /
CCN(CC)C(=O)CSc1nc2c(c(=O)n(C)c(=O)n2C)n1Cc1ccccc1 | / | / | / | / | -1% | /
C[C@H](CCCC(C)(C)O)[C@H]1CC[C@H]2[C@@H]3CC=C4C[C@@H](O)CC[C@]4(C)[C@H]3CC[C@]12C | / | / | / | / | 6% | /
Cc1ccccc1CSc1nc2cccnc2n1Cc1ccc(C(=O)NCCc2cccs2)cc1 | / | / | / | / | 0% | /
O=c1[nH]c2ccccc2nc1-c1ccccc1 | -4% | -21% | 26* | 50* | -3% | -1%
COc1ccc(NC(=O)/C(=C\c2ccc3c(c2)OCO3)NC(C)=O)cc1 | 0% | 2% | 59* | 67* | 1% | 2%
COc1ccc2c(c1)C(c1ccccc1OC)CC(=O)O2 (configuration not stated) | / | / | -1 | i | / | 2%[89.2 µM]
Cc1ccc(CCNC(=O)NCc2noc3ccc(C)cc23)cc1 | / | / | / | / | -3% | /
Cc1cc2ccccn2c1C(=O)Nc1ccccc1 | -2% | -16% | 23* | 68 | -5% | -11%
SMILES | LmPK inhibitor | RE007 growth inh | Cycloheximide cs | Shiga inhibitor | TbPYK inhibitor | FBPA Giardia inh
Cc1ccc(-c2cc(C(=O)Nc3cnn(C45CC6CC(CC(C6)C4)C5)c3)no2)cc1 | 1% | 12% | -5 | -8 | 4% | 5%
COc1ccc2c(c1)c(=O)c(S(=O)(=O)c1ccccc1)cn2CC(=O)Nc1ccc(C)c(Cl)c1 | / | / | / | / | -8% | /
O=C(N/N=C/c1ccc2c(c1)OCO2)c1sc2cc(Cl)ccc2c1Cl | 0% | 6% | 6 | -11 | -10% | 1%
COC(=O)c1sc(NC(=O)c2ccco2)nc1C | -26% | -6% | 12 | 52 | -6% | 9%
CCOC(=O)c1c(C)[nH]c(C)c1S(=O)(=O)N1CCC(C(=O)NCc2cccc(C)c2)CC1 | / | / | / | / | 4% | /
Cc1cccc(NC(=O)c2cc(S(=O)(=O)NCc3ccc4c(c3)OCO4)ccc2F)c1C | / | / | / | / | -5% | /
COc1ccc(-c2cn(Cc3ccc4ccccc4c3)nn2)cc1 | 4% | 2% | 1 | -6 | 1% | -8%
COc1ccc(C)c2sc(=NC(=O)c3ccc(C(C)=O)cc3)n(C)c12 | -29% | -3% | 38* | 67* | -14% | 0%
CC(=O)Nc1ccc(C(=O)NCC2CCCCC2)cc1 | 8% | 2% | 20* | 16 | -3% | 3%
Cc1ccc(-n2c(=O)c3oc4ccccc4c3n(Cc3cccc(F)c3)c2=O)cc1C | / | / | / | / | 2% | /
Cc1ccc(N=Nc2c(O)[nH]c3ccc(F)cc23)cc1 | 1% | 7% | 50* | 67* | 3% | -28%
Cc1cccc(N2CCN(C(=O)CCCn3ncn4c(cc5occc54)c3=O)CC2)c1C | / | / | / | / | 1% | /
CCc1ccc(NC(=O)C2CCC(CNC(=O)[C@@H]3Cc4ccccc4CN3)CC2)cc1 (some centres not stated) | -2% | 36% | 27* | -1 | 5% | -29%
COc1cccc(/C(O)=C2/C(=O)C(=O)N(CCN3CCOCC3)C2c2cccs2)c1 (configuration not stated) | -4% | 7% | 23* | 20 | 2% | -10%
N#Cc1ccccc1NS(=O)(=O)c1ccc(N2CCCCS2(=O)=O)cc1 | / | / | / | / | -2% | /
COc1ccc(CC(=O)Nc2ccc3c(c2)CCC3)cc1 | 1% | / | 16 | 4 | -12% | 7%
Clc1ccc(Sc2cc(Cl)c(Cl)cc2Cl)cc1 | / | / | -2 | -6 | / | -2%

Screens as filed in PubChem BioAssay.
